{"source": "PubChem BioAssay AID488794", "about": "(Sanford-Burnham Center for Chemical Genomics, 2010)", "note": "Screen size: about 1,000 compounds; about 550 (55%) were called active. The set was probably picked from earlier hits. These entries were drawn from the full list. A number with no mark means an inactive call. No stated cut-off is given here; in the data, active means inhibition above about 50%; inactive means the rest."}
{"assay": "NALP3 inhibitors in yeast, repeat test, confirmation, luminescence, single concentration, retest (AID 488794)", "settings": "yeast expressing human NALP3, luminescence read-out; at 10 µM; stronger effect = higher value"}
{"smiles": "CCCCCCCCCCCCn1ccc(=N)cc1", "inhibition": "82.8% (active)"}
{"smiles": "Cc1cc2ccccn2c1C(C[N+](=O)[O-])c1c(F)cccc1Cl", "note": "(centres undefined)", "inhibition": "23.2%"}
{"smiles": "O=C1/C(=C\\c2ccc3c(c2)OCO3)N2CCC1CC2", "inhibition": "35%"}
{"smiles": "Cc1ccc(-c2nc3ccccc3c(=O)n2-c2ccc(Br)cn2)cc1", "inhibition": "45.7%"}
